# Data from PubChem BioAssay (NCI).
# This is part of a sample that, as a whole, favours compounds with a hit. Of some 83,000 tested, about 20% had one in any assay.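 Treatment: one concentration, 48 hours, 96-well format. Scoring: percent growth, with anything below 10 considered active.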 Calls of active or inactive are those of the source.
# System: SN12C renal
# Experiment: NCI-60 one-dose screen, 48 h (100 = growth as untreated, 0 = no growth, -100 = all killed)
# Details: 10 µM unless noted
row,Compound,growth
1,CCC(c1ccccc1)C(CC)c1ccc(O)c(O)c1 (stereo unspecified),91.9% (inactive)
2,CN1CCN(c2ccc3nc(-c4ccc5nc(-c6ccc(OCCC(C)(C)C)cc6)[nH]c5c4)[nH]c3c2)CC1,75.4% (inactive)
3,NC(N)=Nc1ccc(S(=O)(=O)O)cc1,90.8% (inactive)
4,O=C(/C=C/c1cc2ccccc2[nH]c1=O)/C=C/c1cc2ccccc2[nH]c1=O,23.8% (inactive)
5,Nc1ccc(Nc2nccc(-c3ccc4ccccc4c3)n2)cc1,46.8% (inactive)
6,C=C1CCC2C3(C)COC(c4ccc(OC)cc4Br)OC3CCC2(C)C1/C=C/C1=CCOC1=O (stereo unspecified),79.8% (inactive)
7,CCC(=O)Oc1ccc(/C(=C(\C)c2ccccc2)c2ccc(OCCN(CC)CC)cc2)cc1,84.5% (inactive)
8,CC(=O)/C(=C/c1cccc(Cl)c1)C(=O)c1ccccc1,100% (inactive)
9,NS(=O)(=O)c1ccc(-n2ncc3c(=O)[nH]c(CN4CCN(c5cc6c(cc5F)c(=O)c(C(=O)O)cn6C5CC5)CC4)nc32)cc1,95% (inactive)
10,COc1ccc(-c2nn(-c3ccccc3)cc2/C=C2\SC(=O)NC2=O)cc1,90.8% (inactive)
11,O=C(COc1cccc(/C=C2/Oc3ccccc3C2=O)c1)Nc1nccs1,70.3% (inactive)
12,CN1CCN(Cc2ccc(NC(=O)c3[nH]ncc3Nc3ncnc4sccc34)cc2)CC1,4.54% (active)
13,CC1=N/C(=C\c2cccc(Br)c2)C(=O)O1,98.2% (inactive)
14,COc1cc(C(=O)/C=C/c2c(C)n([O-])c3ccc(C)cc3[n+]2=O)cc(OC)c1OC,60% (inactive)
15,CCN(CC)CC#CCOC(=O)[C@]1(C)CCC[C@@]2(C)[C@H]1CC(C=O)=C1C=C(C(C)C)CC[C@@H]12,77.6% (inactive)
16,C=C1CCC2C3(C)COC(c4ccccc4Br)OC3CCC2(C)C1C/C=C1/C(=O)OCC1OC(C)=O (stereo unspecified),-43.7% (active)
17,CCOC(=O)C(=Cc1ccccc1F)C(=O)OCC,86.9% (inactive)
18,Cn1c2ccccc2c2c3c(c4c5ccccc5n(CCCCCC#N)c4c21)C(=O)N(O)C3=O,10.8% (inactive)
19,CC(=O)C1=C(O)C=C2Oc3c(C(=O)/C=C/c4c(Cl)cccc4Cl)c(O)c(C)c(O)c3[C@]2(C)C1=O,-30.9% (active)

row,Compound,growth
1,Oc1ccc(Nc2nccc(-c3ccc4ccccc4c3)n2)cc1,32.4% (inactive)
2,COc1ccc(C(=O)/C=C/c2cc3ccccc3[nH]c2=O)cc1,45% (inactive)
3,C[C@@]1(N2C(=O)OC[C@@H]2c2ccccc2)C(=O)N([C@H](CC(=O)N2CCC(N3CCCCC3)CC2)C(=O)NCc2cccc(C(F)(F)F)c2)[C@@H]1/C=C/c1ccccc1,74.3% (inactive)
4,CCOC(=O)c1cnc2ccc(Br)cc2c1Nc1cccc(S(=O)(=O)NC)c1,103% (inactive)
5,CCN1CCN(Cc2ccc(NC(=O)Nc3nc4ccc(Oc5ccnc(C(=O)NC)c5)cc4s3)cc2C(F)(F)F)CC1,-75.4% (active)
6,O=c1c2c3c(sc2n2c(CCl)nnc2n1Cc1ccccc1)CCCC3,-82.8% (active)
7,COC(=O)[C@H](C(C)C)n1c(=O)c2cc(OC)c(OC)cc2c2cnc3[nH]ccc3c21,43.5% (inactive)
8,CC(=O)Oc1ccc(Nc2c3ccccc3nc3ccccc23)cc1,5.67% (active)
9,COc1cc(NCCCCN=C(N)NC(N)=NC(C)C)c2ncccc2c1,32.6% (inactive)
10,CCN(CC)C12CCCCC1(C)C(C#N)(C#N)C(C#N)=C(N)O2 (stereo unspecified),97.5% (inactive)
11,O=C(CNC1C2CC3CC(C2)CC1C3)Sc1nnc2sc3ccccc3n12 (stereo unspecified),101% (inactive)
12,COc1ccc(-c2c3c(nc4n[nH]c(-c5ccc(Cl)cc5)c24)-c2ccccc2C(=O)C3=O)cc1,12% (inactive)
13,O=C(/C=C\c1ccc2ccccc2n1)c1cc(Cl)ccc1O,110% (inactive)
14,O=C1c2cc3c(cc2-c2c1c1cc(Cl)c(Cl)cc1c(=O)n2CCCn1ccnc1)OCO3,-4.67% (active)
15,CC1(C)CC(=O)C(c2c(-c3ccccc3)[nH]c3[nH]c(=S)[nH]c(=O)c23)=C(O)C1,99% (inactive)
16,O=C(/C=C/c1cccc(Br)c1)c1ccccc1,96.6% (inactive)
17,O=C(CO[N+](=O)[O-])Nc1ccc(C(=O)/C=C/c2ccc(Cl)cc2)cc1,46.8% (inactive)
18,CN(C)c1ccc(/C=C\C2=[N+](C)c3ccccc3C2(C)C)cc1,-1.45% (active)
19,COc1ccc(CCN2CC=Cn3c2nc2ccccc2c3=O)cc1,32.6% (inactive)

# System: UO-31 renal
# Experiment: as above
# Details: 10 µM unless noted
row,Compound,growth
1,CCC(c1ccccc1)C(CC)c1ccc(O)c(O)c1 (stereo unspecified),74.2% (inactive)
2,CN1CCN(c2ccc3nc(-c4ccc5nc(-c6ccc(OCCC(C)(C)C)cc6)[nH]c5c4)[nH]c3c2)CC1,85.3% (inactive)
3,NC(N)=Nc1ccc(S(=O)(=O)O)cc1,94.6% (inactive)
4,O=C(/C=C/c1cc2ccccc2[nH]c1=O)/C=C/c1cc2ccccc2[nH]c1=O,-83.8% (active)
5,Nc1ccc(Nc2nccc(-c3ccc4ccccc4c3)n2)cc1,45.7% (inactive)
6,C=C1CCC2C3(C)COC(c4ccc(OC)cc4Br)OC3CCC2(C)C1/C=C/C1=CCOC1=O (stereo unspecified),54.2% (inactive)
7,CCC(=O)Oc1ccc(/C(=C(\C)c2ccccc2)c2ccc(OCCN(CC)CC)cc2)cc1,63.3% (inactive)
8,CC(=O)/C(=C/c1cccc(Cl)c1)C(=O)c1ccccc1,72.1% (inactive)
9,NS(=O)(=O)c1ccc(-n2ncc3c(=O)[nH]c(CN4CCN(c5cc6c(cc5F)c(=O)c(C(=O)O)cn6C5CC5)CC4)nc32)cc1,70% (inactive)
10,COc1ccc(-c2nn(-c3ccccc3)cc2/C=C2\SC(=O)NC2=O)cc1,80% (inactive)
11,O=C(COc1cccc(/C=C2/Oc3ccccc3C2=O)c1)Nc1nccs1,-53.2% (active)
12,CN1CCN(Cc2ccc(NC(=O)c3[nH]ncc3Nc3ncnc4sccc34)cc2)CC1,14.8% (inactive)
13,CC1=N/C(=C\c2cccc(Br)c2)C(=O)O1,90.1% (inactive)
14,COc1cc(C(=O)/C=C/c2c(C)n([O-])c3ccc(C)cc3[n+]2=O)cc(OC)c1OC,-27.3% (active)
15,CCN(CC)CC#CCOC(=O)[C@]1(C)CCC[C@@]2(C)[C@H]1CC(C=O)=C1C=C(C(C)C)CC[C@@H]12,52.6% (inactive)
16,C=C1CCC2C3(C)COC(c4ccccc4Br)OC3CCC2(C)C1C/C=C1/C(=O)OCC1OC(C)=O (stereo unspecified),26% (inactive)
17,CCOC(=O)C(=Cc1ccccc1F)C(=O)OCC,87.7% (inactive)
18,Cn1c2ccccc2c2c3c(c4c5ccccc5n(CCCCCC#N)c4c21)C(=O)N(O)C3=O,2.03% (active)
19,CC(=O)C1=C(O)C=C2Oc3c(C(=O)/C=C/c4c(Cl)cccc4Cl)c(O)c(C)c(O)c3[C@]2(C)C1=O,-28.6% (active)

row,Compound,growth
1,Oc1ccc(Nc2nccc(-c3ccc4ccccc4c3)n2)cc1,29% (inactive)
2,COc1ccc(C(=O)/C=C/c2cc3ccccc3[nH]c2=O)cc1,24.9% (inactive)
3,C[C@@]1(N2C(=O)OC[C@@H]2c2ccccc2)C(=O)N([C@H](CC(=O)N2CCC(N3CCCCC3)CC2)C(=O)NCc2cccc(C(F)(F)F)c2)[C@@H]1/C=C/c1ccccc1,57.8% (inactive)
4,CCOC(=O)c1cnc2ccc(Br)cc2c1Nc1cccc(S(=O)(=O)NC)c1,80.4% (inactive)
5,CCN1CCN(Cc2ccc(NC(=O)Nc3nc4ccc(Oc5ccnc(C(=O)NC)c5)cc4s3)cc2C(F)(F)F)CC1,-80.5% (active)
6,O=c1c2c3c(sc2n2c(CCl)nnc2n1Cc1ccccc1)CCCC3,-83.2% (active)
7,COC(=O)[C@H](C(C)C)n1c(=O)c2cc(OC)c(OC)cc2c2cnc3[nH]ccc3c21,22% (inactive)
8,CC(=O)Oc1ccc(Nc2c3ccccc3nc3ccccc23)cc1,-16.4% (active)
9,COc1cc(NCCCCN=C(N)NC(N)=NC(C)C)c2ncccc2c1,71.6% (inactive)
10,CCN(CC)C12CCCCC1(C)C(C#N)(C#N)C(C#N)=C(N)O2 (stereo unspecified),82.7% (inactive)
11,O=C(CNC1C2CC3CC(C2)CC1C3)Sc1nnc2sc3ccccc3n12 (stereo unspecified),78.3% (inactive)
12,COc1ccc(-c2c3c(nc4n[nH]c(-c5ccc(Cl)cc5)c24)-c2ccccc2C(=O)C3=O)cc1,0.604% (active)
13,O=C(/C=C\c1ccc2ccccc2n1)c1cc(Cl)ccc1O,65.2% (inactive)
14,O=C1c2cc3c(cc2-c2c1c1cc(Cl)c(Cl)cc1c(=O)n2CCCn1ccnc1)OCO3,1.1% (active)
15,CC1(C)CC(=O)C(c2c(-c3ccccc3)[nH]c3[nH]c(=S)[nH]c(=O)c23)=C(O)C1,90.9% (inactive)
16,O=C(/C=C/c1cccc(Br)c1)c1ccccc1,71.1% (inactive)
17,O=C(CO[N+](=O)[O-])Nc1ccc(C(=O)/C=C/c2ccc(Cl)cc2)cc1,32% (inactive)
18,CN(C)c1ccc(/C=C\C2=[N+](C)c3ccccc3C2(C)C)cc1,55% (inactive)
19,COc1ccc(CCN2CC=Cn3c2nc2ccccc2c3=O)cc1,35.2% (inactive)
